Screens (PubChem)
ELG1 repair inh – inhibitors of ELG1-dependent DNA repair in HEK293T cells. Potency, µM (top dose mostly 46.1 µM), hits mostly inhibitors. HEK293T ELG1-luciferase reporter, luminescence, 16 h; DNA damage induced by 5-fluorouridine. 330,000 compounds, 2.3% hits. AID 504467; further: nearly all actives have a fitted effect of over 55% in size
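Step one: seed 2,000 cells per well. Step two: pin-transfer compound or DMSO alongside 5-fluorouridine. Step three: incubate 16 hr, 37 °C, 5% CO2. Step four: add ONE-Glo, wait 30 min, read luminescence.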
IL1B secr inh – blocks inflammasome-driven IL-1 beta release | THP-1 LPS/ATP IL-1B secretion, AlphaLISA, 16 h; active compounds read low | activity change, % at 57.5 µM | 360,000 compounds, 4.7% hits; in the data active means activity change below about -50%; inconclusive means mostly about -30% to -49%
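THP-1 cells pretreated 1 hr with compounds (up to 57.5 uM final), then stimulated with LPS (250 ng/mL final) plus ATP (1.25 mM final); secreted IL-1B measured by AlphaLISA after 16 hr, decreased signal indicating inhibition.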
Giardia kill – kills Giardia lamblia; activity change, % at 7.66 µM, hits read low; Giardia lamblia trophozoite viability; AID 540267; 340,000 compounds, 0.15% hits; in the data active means activity change below about -80%; inconclusive means between about -30% and that limit;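 further: parasites exposed to compound for two days anaerobically before the ATP read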
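Media and compound were dispensed first, then trophozoites at 100 cells/well; plates sat 48 hrs at 37 deg C without oxygen before ATP luminescence reagent was added and read after 15-30 min at room temperature.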
DT40 TDP1 CPT – growth inhibition of DT40 Tdp1-/-;hTDP1 cells with camptothecin (screen for TDP1 inhibitors); chicken DT40 Tdp1-/-;hTDP1 cells + 20 nM CPT, ATP luminescence, 48 h; Potency, µM (doses to about 46.2 µM), hits mostly inhibitors; 420,000 compounds, 12% hits; further: nearly all actives have a fitted effect of over 55% in size
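Chicken DT40 Tdp1-/- cells stably complemented with human TDP1 were seeded at 400 cells/well in medium containing 20 nM camptothecin, exposed to pin-transferred compounds, and grown at 37 °C for at least 48 hr. Viability was read as ATP luminescence.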
TDP1 cell noCPT – qHTS for Inhibitors of human tyrosyl-DNA phosphodiesterase 1 (TDP1): qHTS in cells in absence of CPT. 420,000 compounds, 15% hits. DT40 Tdp1-/- hTDP1 cells, no CPT, ATP luminescence, 48 h. AID 686978, 2013. Potency, µM (doses to about 46.2 µM), actives largely listed as inhibitors; further: nearly all actives have a fitted effect of over 55% in size
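Luminescent ATP content (CellTiter-Glo) served as the growth readout. Knockout chicken DT40 cells expressing human TDP1 were exposed to compounds without camptothecin for a minimum 48 hr at 37 °C.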
TDP1 block – blocks human tyrosyl-DNA phosphodiesterase 1 | AID 485290 | Q9NUW8 | recombinant TDP1, AlphaScreen DNA substrate cleavage | 350,000 compounds, 0.28% hits | Potency, µM (top dose mostly 130 µM), usual class: inhibitors; further: nearly all actives have a fitted effect of over 40% in size
Target sequence (Q9NUW8 whole entry, looked up): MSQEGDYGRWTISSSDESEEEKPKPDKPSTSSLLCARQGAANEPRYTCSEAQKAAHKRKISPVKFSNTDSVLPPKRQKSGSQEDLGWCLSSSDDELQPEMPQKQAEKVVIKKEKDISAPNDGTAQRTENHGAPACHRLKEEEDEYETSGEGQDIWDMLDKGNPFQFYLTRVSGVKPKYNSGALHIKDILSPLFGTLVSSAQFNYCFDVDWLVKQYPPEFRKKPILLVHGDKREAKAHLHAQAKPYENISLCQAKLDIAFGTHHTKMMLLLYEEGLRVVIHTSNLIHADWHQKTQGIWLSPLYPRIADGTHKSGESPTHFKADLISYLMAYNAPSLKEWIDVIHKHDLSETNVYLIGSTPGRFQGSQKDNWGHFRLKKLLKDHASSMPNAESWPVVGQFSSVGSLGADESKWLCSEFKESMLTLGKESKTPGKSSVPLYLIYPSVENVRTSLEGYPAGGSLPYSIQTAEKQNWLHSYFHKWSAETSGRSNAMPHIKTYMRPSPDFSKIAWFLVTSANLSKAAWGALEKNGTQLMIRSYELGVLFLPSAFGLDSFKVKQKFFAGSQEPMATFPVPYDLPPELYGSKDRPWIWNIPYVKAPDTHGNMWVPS
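Tdp1 1 nM final; 15 min RT w/ cpd; substrate 15 nM, 5 min; beads 10 ug/ml, 10 min; AlphaScreen read. Neg ctrl: no enzyme.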
Of the large screens only hits and unclear results are named; the others gave an inactive call; ! = a repeat was not active. Most compounds without a hit are left out; they make up all but 19% or so of the library. Unless noted, the call rests on the fitted dose curve; in most records, active means well fitted curve in the direction sought with a large enough effect; inconclusive means small, poorly fitted or top-dose-only effect, or another doubt; inactive means no such curve, though single readings can be large; an effect the other way counts as inactive or inconclusive.

COc1ccc(CCNS(=O)(=O)c2ccc3c(c2)CC(C)N3C(C)=O)cc1OC (stereo not given)	ELG1 repair inh inconclusive, TDP1 cell noCPT inconclusive
Cn1c(C(=O)N2CCN(Cc3ccc4c(c3)OCO4)CC2)cc2c(=O)n(C)c3ccccc3c21	ELG1 repair inh inconclusive, DT40 TDP1 CPT inconclusive, TDP1 cell noCPT inconclusive
O=C(COC(=O)c1ccc(Cl)nc1)Nc1ccccc1OC(F)F	none
CC(NC(=O)/C=C/c1ccc(Br)cc1)c1ccc(Cl)cc1 (stereo not given)	DT40 TDP1 CPT inconclusive, TDP1 cell noCPT inconclusive
COc1ccc(S(=O)(=O)N2CCOC23CCN(S(=O)(=O)c2cc(C)ccc2C)CC3)cc1	DT40 TDP1 CPT 21µM, TDP1 cell noCPT inconclusive (no result: TDP1 block)
COc1ccc(S(=O)(=O)N2CCOC23CCN(S(=O)(=O)c2ccc(F)cc2C)CC3)cc1	DT40 TDP1 CPT inconclusive, TDP1 cell noCPT 23µM
CCOc1ccc(CSCCNC(=S)Nc2ccc(OC)cc2)cc1	ELG1 repair inh inconclusive, DT40 TDP1 CPT inconclusive, TDP1 cell noCPT 23µM (no result: TDP1 block)
O=C(CSc1nc2ccccc2c(=O)n1-c1ccccc1Cl)Nc1cccc(S(=O)(=O)N2CCOCC2)c1	DT40 TDP1 CPT 15µM, TDP1 cell noCPT inconclusive
CCCOc1ccc(CSCCNC(=S)Nc2ccccc2)cc1	ELG1 repair inh inconclusive, DT40 TDP1 CPT 26µM, TDP1 cell noCPT 23µM
COC(=O)c1ccc(NC(=O)CSC2=Nc3ccccc3C3CC=NN23)cc1 (stereo not given)	ELG1 repair inh inconclusive, DT40 TDP1 CPT 23.1µM, TDP1 cell noCPT 23.1µM
O=C(CSc1nc2ccccc2c(=O)n1-c1ccc(F)cc1)Nc1cc(S(=O)(=O)N2CCOCC2)ccc1Cl	ELG1 repair inh inconclusive, DT40 TDP1 CPT inconclusive, TDP1 cell noCPT inconclusive
Cc1c(C)n(Cc2ccccc2)c2ccc(C(=O)NCc3ccc(OC(C)C)cc3)cc12	DT40 TDP1 CPT 16µM, TDP1 cell noCPT 12µM (no result: ELG1 repair inh, IL1B secr inh, Giardia kill)
O=C(Nc1ccccc1)C1=C[C@H](c2ccc3c(c2)OCO3)C[C@H](OCCCCO)O1	DT40 TDP1 CPT 25.9µM, TDP1 cell noCPT inconclusive
COc1ccc(OC)c(NC(=O)c2c(NCc3sccc3C)sc3c2CCCCC3)c1	DT40 TDP1 CPT 7.31µM, TDP1 cell noCPT 2.59µM (no result: ELG1 repair inh, IL1B secr inh, Giardia kill)
COc1ccccc1-c1nnc(SCC(=O)Nc2c(Cl)cccc2Cl)o1	DT40 TDP1 CPT 18.4µM, TDP1 cell noCPT 20.6µM
CC1CCN(S(=O)(=O)c2cccc(C(=O)N3CCN(c4ccc(F)cc4)CC3)c2)CC1	DT40 TDP1 CPT 15µM, TDP1 cell noCPT inconclusive
CSCC[C@H](CO)NC(=O)[C@H]1O[C@@H](n2cnc3c(N)ncnc32)[C@H](O)[C@@H]1O	none (no result: ELG1 repair inh, Giardia kill, TDP1 block)
CC(C)OC(=O)[C@@H]1CC[C@H](C)[C@@H](CCCCO)O1	none (no result: ELG1 repair inh, IL1B secr inh, Giardia kill, DT40 TDP1 CPT, TDP1 cell noCPT)
CN(C)CCCNc1nc2sc3c(c2c(=O)n1CCc1ccccc1)CCCCC3	DT40 TDP1 CPT inconclusive, TDP1 cell noCPT 16µM (no result: IL1B secr inh)
O=c1[nH]cnc2c1ccn2C1OC(CO)C(O)C1O (stereo not given)	DT40 TDP1 CPT 0.16µM, TDP1 cell noCPT 0.15µM (no result: ELG1 repair inh, TDP1 block)
Cc1cc(/C=C(/C#N)c2nc3ccccc3[nH]2)c(C)n1-c1cc(C(=O)O)cc(C(=O)O)c1	none (no result: TDP1 block)
COc1ccc(NC(=O)c2oc3ccc4c(c3c2C)C(=O)CC(C)(C)O4)cc1OC	DT40 TDP1 CPT 21µM, TDP1 cell noCPT 12µM (no result: ELG1 repair inh, IL1B secr inh, Giardia kill)
Cc1ccccc1-n1c(SCc2ccccn2)nc2n[nH]c(C)c2c1=N	ELG1 repair inh inconclusive, IL1B secr inh inconclusive, DT40 TDP1 CPT 21µM, TDP1 cell noCPT 16µM
COc1ccc(CNC(=O)CN2C(=O)CC(c3ccc(C)c(C)c3)=Nc3ccccc32)cc1	DT40 TDP1 CPT inconclusive, TDP1 cell noCPT inconclusive (no result: ELG1 repair inh, IL1B secr inh, Giardia kill)
Cc1ccc(CNC(=O)c2ccc3c(c2)NC(=O)C(CS(=O)(=O)Cc2cccc(C)c2)N3)cc1 (stereo not given)	TDP1 cell noCPT inconclusive (no result: ELG1 repair inh, IL1B secr inh, Giardia kill)
COc1ccc(-c2cc(C(=O)NCC3CCCO3)c3cc(C(C)C)ccc3n2)cc1 (stereo not given)	IL1B secr inh inconclusive, DT40 TDP1 CPT 16µM, TDP1 cell noCPT inconclusive
O=c1[nH][nH]c2c1C(C1CCCCC1)OC(C1CCCCC1)C2 (stereo not given)	DT40 TDP1 CPT inconclusive, TDP1 cell noCPT inconclusive (no result: ELG1 repair inh, Giardia kill, TDP1 block)
COc1ccc2c(c1)c(C(=O)CNc1nc(C)cs1)c(C)n2C	ELG1 repair inh inconclusive, IL1B secr inh inconclusive, DT40 TDP1 CPT inconclusive, TDP1 cell noCPT 21µM
COc1ccc(CCNC(=O)C(C(=O)c2ccc(F)cc2)n2ccccc2=O)cc1OC (stereo not given)	DT40 TDP1 CPT inconclusive, TDP1 cell noCPT 6.5µM
